In PubChem BioAssay (NCI):
This is part of a sample that, as a whole, favours compounds with a hit. Of some 83,000 tested, about 20% had one in any assay.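 Each cell line was grown in a 96-well plate and treated with one concentration of compound for 48 hours. Values below 10 were considered active.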 A number with no mark means an inactive call. Calls of active or inactive are those of the source.

System: PC-3 prostate
Experiment: NCI-60 one-dose screen, 48 h (100 = growth as untreated, 0 = no growth, -100 = all killed)
Details: 10 µM unless noted

Going from `CCNC(=O)Oc1ccc(/C(=C(/C)Cc2ccc(OC)cc2)c2ccc(OCCN3CCCCCC3)cc2)cc1` to `C/C(=C(\c1ccc(OCCN2CCCCCC2)cc1)c1ccc(OC(=O)Cc2ccccc2)cc1)c1ccc(Cl)cc1`, the growth falls from 63.8% to 41.9%.

Compared with `NC(CSC(c1ccccc1)(c1ccccc1)c1ccc2c(c1)OCO2)C(=O)O` (stereo not given), `O=C(Nc1ccccc1)c1sc(-c2ccccc2)cc1O` is higher in growth: 18.7% for the first, 95.2% for the second.

Going from `Cn1ccnc1C(=O)/C=C/c1ccc(C(=O)Nc2ccc(F)cc2)cc1` to `C=CCn1c(SCC(=O)Nc2ccc(C(=O)/C=C/c3ccc(OC)cc3)cc2)nnc1-c1ccccc1`, the growth rises from 22.2% to 67.1%.

Going from `CCC/C(=N\NC(N)=O)C(OC)OC` to `CCOC(=O)n1cc(-c2nonc2-c2cn(C)c3ccccc23)c2ccccc21`, the growth falls from 97% to 48.1%.

Going from `O=C1CC2C=CCN2C=C1NC(=O)C1CCCCC1` (stereo not given) to `CC[C@H](CC[C@@H](C)[C@H]1CC[C@H]2[C@@H]3CC[C@@H]4CC(=O)/C(=C\c5ccncc5)C[C@]4(C)[C@H]3CC[C@]12C)C(C)C`, the growth falls from 94.8% to 92.6%.

Going from `O=C1/C(=C/c2cccc([N+](=O)[O-])c2)COc2ccc(O)cc21` to `O=c1oc2c(cnc3ccccc32)cc1-c1cccs1`, the growth rises from 42.9% to 97.3%.

First: COc1cc2c3c(c1O)-c1ccccc1[C@@H]1OC(=O)N(CC2)[C@H]31
Second: COc1ccccc1-n1c(-c2cc(O)ccc2C)cn2c3c(=O)[nH]c(=O)n(C)c3nc12
The growth of the first is higher: 70.7% for the first, 67.1% for the second.

Compared with `COC(c1ccc2ccccc2c1)C(C)C(F)F` (stereo not given), `COc1ccc2nc3ccccc3c(NCc3ccc(F)cc3)c2c1` is lower in growth: 96.6% for the first, 17.1% for the second.

Going from `Nc1ncnc2c1c(-c1ccc(Oc3ccccc3)cc1)nn2CC1SSCC1O` (stereo not given) to `C#CCn1cnc2c(Nc3cccc(NC(=O)CCl)c3)ncnc21`, the growth falls from 61.7% to 28.6%.

First: Cc1cc2oc(=O)cc(CP(=O)(O)O)c2cc1O
Second: COc1cc(C#Cc2ccc(=O)oc2C#Cc2ccccc2)cc(OC)c1OC
The growth of the first is higher: 94.9% for the first, 86.2% for the second.

First: Cc1cc(C)cc(Nc2ccc([N+](=O)[O-])c(NCCN3CCOCC3)n2)c1
Second: CCC(C)Nc1ccc(NC(C)CC)cc1 (stereo not given)
The growth of the first is lower: 17.2% for the first, 80.7% for the second.

Work on `CCCCCCCCCCCCCCCCCCOc1ccccc1CC(=O)OCC[N+]1(C)CCOCC1` yielded a growth of 41.1%.

With `COc1ccccc1NC(=O)c1ccc(/C=C/C(=O)c2nccn2C)cc1` the growth was -49.4% (active).
In the case of `O=C1c2cccnc2C(=O)c2c1c(C(=O)OCCCN1CCCCC1)c1ccccn21`, the growth is reported as -18.2% (active).
`COc1ccc(Cl)cc1Nc1nc(C(F)(F)F)ccc1C(=O)N/N=C/c1ccccc1Cl` was tested, and the growth was 5.53% (active).

System: SK-MEL-5 melanoma
Experiment: as above
Details: 10 µM unless noted

First: CC(=O)N/C(=C1/OC(C(O)C(O)C(O)CO)CN1C)[P+](c1ccccc1)(c1ccccc1)c1ccccc1 (stereo not given)
Second: O=C(Nc1ccccc1)c1sc(-c2ccccc2)cc1O
The growth of the first is higher: 95.5% for the first, 83.7% for the second.

First: COc1ccc(/C=C/C(=O)c2ccc(Nc3nc(Nc4ccc(F)cc4)nc(Nc4ccc(Cl)cc4)n3)cc2)cc1
Second: C=CCn1c(SCC(=O)Nc2ccc(C(=O)/C=C/c3ccc(OC)cc3)cc2)nnc1-c1ccccc1
The growth of the first is lower: 83.6% for the first, 92.2% for the second.

Compared with `O=C1NC(=C(Cl)Cl)/C(=N/S(=O)(=O)NCCc2c[nH]c3ccccc23)N1`, `O=c1oc2c(cnc3ccccc32)cc1-c1cccs1` is higher in growth: 74.3% for the first, 101% for the second.

First: COc1ccc(C/C(C)=C(\c2ccc(O)cc2)c2ccc(OCCN3CCCC3)cc2)cc1
Second: CCNC(=O)Oc1ccc(/C(=C(/C)Cc2ccc(OC)cc2)c2ccc(OCCN3CCCCCC3)cc2)cc1
The growth of the first is higher: 111% for the first, 66.2% for the second.

Compared with `CCOC(=O)NN1CC(O)=C(c2nc(-c3ccc(Br)cc3)cs2)C1=N`, `CCOC(=O)n1cc(-c2nonc2-c2cn(C)c3ccccc23)c2ccccc21` is lower in growth: 103% for the first, 46.3% for the second.

Going from `COC(=O)/C(CCC=C(C)C)=C1\[C@@H](OC(C)=O)C[C@@]2(C)[C@H]1CC(=O)[C@H]1[C@@]3(C)CCC(N4CCCC4)[C@@H](C)[C@@H]3CC[C@@]12C` (stereo not given in full) to `CC[C@H](CC[C@@H](C)[C@H]1CC[C@H]2[C@@H]3CC[C@@H]4CC(=O)/C(=C\c5ccncc5)C[C@]4(C)[C@H]3CC[C@]12C)C(C)C`, the growth rises from 99.2% to 100%.

Compared with `Nc1c(C(=O)Nc2ccccn2)sc2nc3c(cc12)C(O)CCC3` (stereo not given), `CN1CCN(Cc2ccc(NC(=O)c3cncc(C#Cc4cncc5ncccc45)c3)cc2C(F)(F)F)CC1` is lower in growth: 20.3% for the first, 19.1% for the second.

Compared with `COc1ccc2nc3cc(Cl)ccc3c(NCCN)c2c1`, `Cc1c2ccccc2nc2c1ccc1cccnc12` is lower in growth: 79.6% for the first, 53% for the second.

First: Cc1ccc(C)n1/C=C/n1c(C)ccc1C
Second: CCC(C)Nc1ccc(NC(C)CC)cc1 (stereo not given)
The growth of the first is lower: 98.7% for the first, 100% for the second.

First: CCC/C(=N\NC(N)=O)C(OC)OC
Second: Cc1cc2oc(=O)cc(CP(=O)(O)O)c2cc1O
The growth of the first is higher: 100% for the first, 99.2% for the second.

First: O=C1CC2C=CCN2C=C1NC(=O)C1CCCCC1 (stereo not given)
Second: C/C(=C(\c1ccc(OCCN2CCCCCC2)cc1)c1ccc(OC(=O)Cc2ccccc2)cc1)c1ccc(Cl)cc1
The growth of the first is higher: 102% for the first, 40.1% for the second.

First: O=C1/C(=C/c2cccc([N+](=O)[O-])c2)COc2ccc(O)cc21
Second: COc1ccccc1-n1c(-c2cc(O)ccc2C)cn2c3c(=O)[nH]c(=O)n(C)c3nc12
The growth of the first is higher: 89.1% for the first, 77.3% for the second.

Going from `COc1cc2c3c(c1O)-c1ccccc1[C@@H]1OC(=O)N(CC2)[C@H]31` to `COc1cc(C#Cc2ccc(=O)oc2C#Cc2ccccc2)cc(OC)c1OC`, the growth falls from 96.1% to 56.7%.

Compared with `COC(c1ccc2ccccc2c1)C(C)C(F)F` (stereo not given), `C#CCn1cnc2c(Nc3cccc(NC(=O)CCl)c3)ncnc21` is lower in growth: 112% for the first, 31.4% for the second.

Work on `CCCCCCCCCCCCCCCCCCOc1ccccc1CC(=O)OCC[N+]1(C)CCOCC1` yielded a growth of 79.8%.

For `COc1ccc(C2=NN(C(=O)c3cc(OC)c(OC)c(OC)c3)C(c3ccc(N(C)C)cc3)C2)cc1` (stereo not given), the growth was 5.24% (active).
With `Cc1cc2nc3c4ccccc4n(CCN(C)C)c3nc2cc1C` the growth was 6.22% (active).
In the case of `NC(CSC(c1ccccc1)(c1ccccc1)c1ccc2c(c1)OCO2)C(=O)O` (stereo not given), the growth is reported as 8.31% (active).
For `Cn1ccnc1C(=O)/C=C/c1ccc(C(=O)Nc2ccc(F)cc2)cc1`, the growth was 8.1% (active).
With `COc1ccccc1NC(=O)c1ccc(/C=C/C(=O)c2nccn2C)cc1` the growth was -97.1% (active).
`O=C1c2cccnc2C(=O)c2c1c(C(=O)OCCCN1CCCCC1)c1ccccn21` was tested, and the growth was -96.2% (active).
With `Nc1ncnc2c1c(-c1ccc(Oc3ccccc3)cc1)nn2CC1SSCC1O` (stereo not given) the growth was -42.9% (active).
With `Cc1cc(C)cc(Nc2ccc([N+](=O)[O-])c(NCCN3CCOCC3)n2)c1` the growth was -20.3% (active).
For `COc1ccc2nc3ccccc3c(NCc3ccc(F)cc3)c2c1`, the growth was -6.56% (active).
In the case of `COc1ccc(Cl)cc1Nc1nc(C(F)(F)F)ccc1C(=O)N/N=C/c1ccccc1Cl`, the growth is reported as 3.59% (active).
